Assay results from PubChem BioAssay (EPA / NIEHS).
“And” between values parts separate entries of the source, which are not always exact repeats. Identical values can stand only once. Records with an inconclusive call do not appear. The source made the active and inactive calls. Rule for the calls, unless noted: active = hit-call score of the fitted dose curve at least 0.9, where 1 is the maximum; inconclusive = response in the unintended direction; inactive = score below 0.9.

Experiments:
[1] = target: Nuclear receptor subfamily 1 group I member 2 (Homo sapiens) (UniProt O75469); experiment: NVS_NR_hPXR: NovaScreen (NVS) Nuclear Receptor Binding Assay for human Pregnane X Receptor (PXR) (AID 2283365);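 note: a drop in FRET signal versus DMSO baseline means the compound binds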
In short: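 TR-FRET signal read at 2 h in a cell-free human PXR binding format. DMSO served as negative control and baseline; activity scored as signal loss. Single-concentration duplicate screen (25 uM), then concentration-response follow-up.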

[2] = target: mouse Estrogen Receptor alpha (Era), Esr1 (gene 13982) (UniProt P19785); experiment: NVS_NR_mERa: NovaScreen (NVS) Nuclear Receptor Binding Assay for mouse Estrogen Receptor alpha (Era) (AID 2283378);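 note: hit means loss of bound radioligand signal relative to DMSO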
mouse Estrogen Receptor alpha (Era), Esr1 (gene 13982), sequence (P19785 whole entry, looked up): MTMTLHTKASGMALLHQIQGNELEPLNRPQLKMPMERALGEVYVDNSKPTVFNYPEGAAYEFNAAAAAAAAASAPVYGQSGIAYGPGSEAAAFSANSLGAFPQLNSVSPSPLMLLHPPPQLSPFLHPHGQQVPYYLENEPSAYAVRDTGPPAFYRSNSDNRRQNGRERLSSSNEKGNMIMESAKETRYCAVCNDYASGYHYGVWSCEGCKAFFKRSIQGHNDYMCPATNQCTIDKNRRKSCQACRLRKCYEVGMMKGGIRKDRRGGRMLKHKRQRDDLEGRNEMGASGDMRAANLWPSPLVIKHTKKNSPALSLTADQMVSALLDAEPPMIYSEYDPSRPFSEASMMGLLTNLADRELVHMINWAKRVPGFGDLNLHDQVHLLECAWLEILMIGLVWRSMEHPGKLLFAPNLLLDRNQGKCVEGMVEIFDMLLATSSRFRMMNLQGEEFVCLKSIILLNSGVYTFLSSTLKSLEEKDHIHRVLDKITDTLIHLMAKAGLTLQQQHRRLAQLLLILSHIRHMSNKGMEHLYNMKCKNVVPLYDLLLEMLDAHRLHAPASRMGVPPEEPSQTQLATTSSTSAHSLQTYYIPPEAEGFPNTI
In short: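 Filter scintillation counts of bound radioligand, measured 18 h post-dose, gave the readout; decreased signal relative to DMSO controls indicated displacement from mouse Era. Primary screen ran in duplicate at 25 uM; active chemicals were retested across concentrations.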

[3] = target: Estrogen receptor (Homo sapiens) (UniProt P03372); experiment: OT_ERa_GFPERaERE_0480: Odyssey Thera (OT) 8-hour HeLa Transcription Induction Assay for Estrogen Receptor (AID 2283381; active = hit-call score of the fitted dose curve at least 0.9, where 1 is the maximum; inactive = score below 0.9)
Estrogen receptor (Homo sapiens), sequence (P03372 whole entry, looked up): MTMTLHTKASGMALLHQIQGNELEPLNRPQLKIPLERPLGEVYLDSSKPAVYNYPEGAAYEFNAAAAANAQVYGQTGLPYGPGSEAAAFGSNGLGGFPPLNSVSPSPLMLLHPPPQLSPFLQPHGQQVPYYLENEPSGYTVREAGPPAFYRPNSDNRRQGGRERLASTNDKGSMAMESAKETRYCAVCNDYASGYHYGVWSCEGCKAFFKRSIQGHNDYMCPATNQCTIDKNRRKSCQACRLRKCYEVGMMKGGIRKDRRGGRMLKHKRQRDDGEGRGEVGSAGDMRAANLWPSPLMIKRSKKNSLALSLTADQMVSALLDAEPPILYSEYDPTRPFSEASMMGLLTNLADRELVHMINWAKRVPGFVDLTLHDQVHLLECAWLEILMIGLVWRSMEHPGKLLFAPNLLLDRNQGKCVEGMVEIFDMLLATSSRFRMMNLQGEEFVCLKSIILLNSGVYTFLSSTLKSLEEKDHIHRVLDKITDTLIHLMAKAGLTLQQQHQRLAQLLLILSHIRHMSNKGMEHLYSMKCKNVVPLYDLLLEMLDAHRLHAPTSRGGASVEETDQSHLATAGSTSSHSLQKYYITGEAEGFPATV
In short: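 An 8 h HeLa transcription-induction format with a GFP reporter under ERE control, read by fluorescence microscopy; single endpoint fitted positively with DMSO as baseline.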

[4] = target: Bile acid receptor (Homo sapiens) (UniProt Q96RI1); experiment: OT_FXR_FXRSRC1_0480: Odyssey Thera (OT) 8-hour HEK293T Protein-Complementation Assay for Farnesoid X receptor/SRC-1 Co-activator (AID 2283383)
In short: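 Readings were taken 8 h after dosing HEK293T cells in a split-reporter complementation format pairing FXR with SRC-1. Increased fluorescence relative to DMSO-treated wells defined activity.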

[5] = target: Peroxisome proliferator-activated receptor gamma (Homo sapiens) (UniProt P37231); experiment: NVS_NR_hPPARg: NovaScreen (NVS) Nuclear Receptor Binding Assay for human Peroxisome Proliferator-activated Receptor gamma (PPARg) (AID 2283370)
Peroxisome proliferator-activated receptor gamma (Homo sapiens), sequence (P37231 whole entry, looked up): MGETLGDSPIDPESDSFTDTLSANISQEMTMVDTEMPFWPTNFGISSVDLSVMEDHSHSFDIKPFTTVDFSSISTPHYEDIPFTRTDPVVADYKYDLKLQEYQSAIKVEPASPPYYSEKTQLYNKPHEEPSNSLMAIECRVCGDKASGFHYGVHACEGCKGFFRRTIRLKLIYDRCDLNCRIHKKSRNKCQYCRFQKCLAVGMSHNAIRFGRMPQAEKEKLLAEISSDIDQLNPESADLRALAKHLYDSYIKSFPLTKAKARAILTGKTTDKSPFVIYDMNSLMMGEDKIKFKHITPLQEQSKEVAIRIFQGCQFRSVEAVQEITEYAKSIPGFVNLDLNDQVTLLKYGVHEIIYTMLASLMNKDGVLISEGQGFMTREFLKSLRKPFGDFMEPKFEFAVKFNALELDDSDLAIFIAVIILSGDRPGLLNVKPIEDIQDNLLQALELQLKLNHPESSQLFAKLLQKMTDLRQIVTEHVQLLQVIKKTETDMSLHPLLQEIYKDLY
In short: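 FP read-out, 2 h post-dose, cell-free extracted receptor protein. Signal loss vs DMSO negative control = binding activity. Single-conc duplicate HTS at 25 uM; concentration-response follow-up for actives.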

[6] = target: Estrogen receptor beta (Homo sapiens) (UniProt Q92731); experiment: OT_ER_ERbERb_1440: Odyssey Thera (OT) 24-hour HEK293T Protein-Complementation Assay for Estrogen Receptor-beta/-beta Homodimer (AID 2283380);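 note: fluorescence gain from ER beta LBD homodimer complementation read by laser scanning cytometry; scored as signal increase over DMSO baseline for both agonists and antagonists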
Estrogen receptor beta (Homo sapiens), sequence (Q92731 whole entry, looked up, the tested form may be a part): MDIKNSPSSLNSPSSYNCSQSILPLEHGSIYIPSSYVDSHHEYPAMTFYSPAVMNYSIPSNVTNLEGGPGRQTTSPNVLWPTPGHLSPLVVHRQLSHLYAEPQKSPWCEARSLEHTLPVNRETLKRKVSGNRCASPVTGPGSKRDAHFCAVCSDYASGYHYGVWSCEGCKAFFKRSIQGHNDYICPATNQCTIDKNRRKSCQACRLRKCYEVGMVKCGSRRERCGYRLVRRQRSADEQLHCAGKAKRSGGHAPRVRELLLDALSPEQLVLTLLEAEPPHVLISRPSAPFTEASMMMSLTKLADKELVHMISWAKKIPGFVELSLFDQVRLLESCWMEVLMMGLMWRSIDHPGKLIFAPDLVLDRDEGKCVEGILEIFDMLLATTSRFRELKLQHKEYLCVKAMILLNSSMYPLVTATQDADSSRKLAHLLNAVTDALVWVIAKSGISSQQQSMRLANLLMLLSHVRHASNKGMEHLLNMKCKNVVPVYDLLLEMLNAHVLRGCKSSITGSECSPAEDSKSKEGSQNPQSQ
In short: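 HEK293T cells stably expressing human ER-beta LBD (aa 310-547) PCA homodimer pair, dosed 24 h; formaldehyde-fixed, Draq5-stained. Readout: increase in nuclear (agonist) or nuclear plus cytoplasmic (antagonist) fluorescence intensity versus DMSO, gain-of-signal fitting.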

[7] = target: human Dopamine Transporter (DAT), SLC6A3 (gene 6531) (UniProt Q01959); experiment: NVS_TR_hDAT: NovaScreen (NVS) Transporter Assay for human Dopamine Transporter (DAT) (AID 2283374);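 note: activity means loss of bound radioligand signal relative to DMSO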
In short: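 Extracted human SLC6A3 protein incubated 1 h with radioligand and test chemical; bound fraction separated on filters and counted. Single 25 uM duplicate screen preceded concentration-response follow-up; positive and negative controls on every plate.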

[8] = target: human Norepinephrine Transporter (NET), SLC6A2 (gene 6530) (UniProt P23975); experiment: NVS_TR_hNET: NovaScreen (NVS) Transporter Assay for human Norepinephrine Transporter (NET) (AID 2283377);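 note: cell-free membrane protein extracted from CHO cells expressing human NET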;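 for AC50: displacement of radioligand from human NET seen as loss of scintillation signal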
In short: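 In this cell-free binding screen, chemicals at 25 uM (duplicate) compete with a radioligand for CHO-derived human NET over 1 hour, with filter-based radiodetection.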

[9] = target: Estrogen receptor (Homo sapiens) (UniProt P03372); experiment: OT_ERa_GFPERaERE_0120: Odyssey Thera (OT) 2-hour HeLa Transcription Induction Assay for Estrogen Receptor (AID 2283382)
In short: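 Two-hour compound treatment of HeLa cells preceded microscopy imaging of an inducible fluorescent reporter. Image-based quantification gave one endpoint, analysed for signal increase relative to DMSO controls.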

[10] = target: Glucocorticoid receptor (Homo sapiens) (UniProt P04150); experiment: NVS_NR_hGR: NovaScreen (NVS) Nuclear Receptor Binding Assay for human Glucocorticoid Receptor (GR) (AID 2283363);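 note: activity is loss of specific radioligand binding signal relative to DMSO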
Glucocorticoid receptor (Homo sapiens), sequence (P04150 whole entry, looked up): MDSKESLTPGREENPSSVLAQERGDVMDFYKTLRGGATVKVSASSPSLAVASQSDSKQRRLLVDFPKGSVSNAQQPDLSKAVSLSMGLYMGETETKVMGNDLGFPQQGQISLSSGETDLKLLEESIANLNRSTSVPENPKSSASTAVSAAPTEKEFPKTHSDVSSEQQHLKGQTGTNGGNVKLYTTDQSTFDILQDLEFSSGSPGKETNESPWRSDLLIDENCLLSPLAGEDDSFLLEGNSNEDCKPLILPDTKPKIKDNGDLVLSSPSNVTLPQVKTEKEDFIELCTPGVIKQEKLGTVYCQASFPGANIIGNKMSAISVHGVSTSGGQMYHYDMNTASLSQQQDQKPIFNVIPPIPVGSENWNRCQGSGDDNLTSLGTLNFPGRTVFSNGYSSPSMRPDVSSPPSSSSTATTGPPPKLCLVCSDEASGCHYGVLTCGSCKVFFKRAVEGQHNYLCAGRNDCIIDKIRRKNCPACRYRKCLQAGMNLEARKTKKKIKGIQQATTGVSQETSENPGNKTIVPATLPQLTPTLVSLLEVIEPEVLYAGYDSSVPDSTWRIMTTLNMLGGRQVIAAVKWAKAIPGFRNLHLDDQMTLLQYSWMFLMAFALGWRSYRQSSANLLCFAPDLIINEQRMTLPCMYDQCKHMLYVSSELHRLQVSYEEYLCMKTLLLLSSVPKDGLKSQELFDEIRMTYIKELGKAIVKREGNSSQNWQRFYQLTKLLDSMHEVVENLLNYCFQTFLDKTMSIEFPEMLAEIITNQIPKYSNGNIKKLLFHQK
In short: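 Single-readout cell-free binding: radioligand plus extracted receptor, 16-hour dosing, filter radiodetection; 25 uM duplicate primary, concentration series secondary.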

[11] = target: Agonist Androgen Response Element (ARE), AR (gene 367) (UniProt P10275); experiment: OT_AR_ARELUC_AG_1440: Odyssey Thera (OT) 24-hour CHO-K1 Luciferase Assay for Agonist Androgen Response Element (ARE) (AID 2283379)
Agonist Androgen Response Element (ARE), AR (gene 367), sequence (P10275 whole entry, looked up): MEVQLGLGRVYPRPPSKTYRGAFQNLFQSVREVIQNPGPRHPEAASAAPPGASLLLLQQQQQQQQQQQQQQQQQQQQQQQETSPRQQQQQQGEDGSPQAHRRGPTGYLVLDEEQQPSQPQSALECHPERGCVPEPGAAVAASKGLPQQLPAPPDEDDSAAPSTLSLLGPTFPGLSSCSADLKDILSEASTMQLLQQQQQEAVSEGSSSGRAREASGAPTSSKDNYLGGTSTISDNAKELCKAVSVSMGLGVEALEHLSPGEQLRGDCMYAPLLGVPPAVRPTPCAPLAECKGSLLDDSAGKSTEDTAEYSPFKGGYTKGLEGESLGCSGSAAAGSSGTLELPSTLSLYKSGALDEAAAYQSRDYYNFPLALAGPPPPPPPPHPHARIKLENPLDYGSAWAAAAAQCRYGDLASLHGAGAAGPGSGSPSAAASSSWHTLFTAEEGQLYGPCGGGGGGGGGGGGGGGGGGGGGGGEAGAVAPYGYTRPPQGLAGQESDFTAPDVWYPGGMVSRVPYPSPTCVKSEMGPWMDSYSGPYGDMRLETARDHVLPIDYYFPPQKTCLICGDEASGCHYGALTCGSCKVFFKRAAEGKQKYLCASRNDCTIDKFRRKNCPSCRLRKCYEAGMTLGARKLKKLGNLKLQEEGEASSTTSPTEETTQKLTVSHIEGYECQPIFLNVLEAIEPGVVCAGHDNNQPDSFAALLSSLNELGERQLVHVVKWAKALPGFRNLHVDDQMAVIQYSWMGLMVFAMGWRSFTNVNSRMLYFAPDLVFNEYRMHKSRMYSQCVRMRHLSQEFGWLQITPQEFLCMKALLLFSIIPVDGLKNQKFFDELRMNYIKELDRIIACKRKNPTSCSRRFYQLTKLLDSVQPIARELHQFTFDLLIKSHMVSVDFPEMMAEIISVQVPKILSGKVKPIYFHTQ
In short: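 Luminescence increase above DMSO, read after a 24 h compound treatment of CHO-K1 cells expressing an androgen response element luciferase reporter, gives the single primary endpoint; concentration-response fitting used the positive direction.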

[12] = target: rat Androgen Receptor (AR), Ar (gene 24208) (UniProt P15207); experiment: NVS_NR_rAR: NovaScreen (NVS) Nuclear Receptor Binding Assay for rat Androgen Receptor (AR) (AID 2283366)
rat Androgen Receptor (AR), Ar (gene 24208), sequence (P15207 whole entry, looked up): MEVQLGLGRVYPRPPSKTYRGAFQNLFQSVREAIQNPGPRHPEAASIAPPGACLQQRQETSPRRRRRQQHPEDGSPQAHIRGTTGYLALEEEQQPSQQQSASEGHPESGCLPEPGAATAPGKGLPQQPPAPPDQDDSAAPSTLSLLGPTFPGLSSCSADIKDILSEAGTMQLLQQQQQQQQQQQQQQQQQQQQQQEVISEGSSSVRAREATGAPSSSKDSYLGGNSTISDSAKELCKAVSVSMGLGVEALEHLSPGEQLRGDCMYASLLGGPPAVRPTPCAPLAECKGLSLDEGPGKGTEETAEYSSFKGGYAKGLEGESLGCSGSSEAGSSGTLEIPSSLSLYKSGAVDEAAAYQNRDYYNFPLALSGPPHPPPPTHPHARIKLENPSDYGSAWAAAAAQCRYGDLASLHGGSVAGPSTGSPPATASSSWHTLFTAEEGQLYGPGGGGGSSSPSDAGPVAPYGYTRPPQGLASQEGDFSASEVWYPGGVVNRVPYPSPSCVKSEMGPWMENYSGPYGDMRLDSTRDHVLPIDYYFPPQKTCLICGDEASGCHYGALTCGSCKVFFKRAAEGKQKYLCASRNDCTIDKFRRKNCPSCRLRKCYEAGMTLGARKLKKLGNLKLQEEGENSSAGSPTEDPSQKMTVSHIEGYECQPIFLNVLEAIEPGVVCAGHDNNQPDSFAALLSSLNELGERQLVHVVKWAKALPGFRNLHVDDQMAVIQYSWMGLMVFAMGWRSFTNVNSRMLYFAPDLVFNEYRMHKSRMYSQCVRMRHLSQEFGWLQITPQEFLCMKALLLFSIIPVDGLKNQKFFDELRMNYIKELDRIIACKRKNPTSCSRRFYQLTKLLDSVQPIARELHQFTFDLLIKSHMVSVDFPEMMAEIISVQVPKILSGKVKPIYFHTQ
In short: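 Actives from a duplicate single-concentration (25 uM) primary run went on to concentration series. Displacement of radioligand was counted by filtration and scintillation, 18 h post-dose, using prostate extracts from testosterone-pretreated rats, with DMSO as baseline.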

[13] = test system: guinea pig Dopamine Transporter (DAT), gene 100714898; experiment: NVS_TR_gDAT: NovaScreen (NVS) Transporter Assay for guinea pig Dopamine Transporter (DAT) (AID 2283369);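 note: active compounds lower bound radioligand signal relative to DMSO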
In short: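 Cell-free striatal membrane prep (guinea pig), 2 h exposure, filtration + scintillation readout of radioligand binding. Single-point 25 uM duplicate; actives rerun singleton, top conc 50 uM.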

[14] = target: Norway rat Vesicular Monoamine Transporter (VMAT2), neurotransmitter transporter, Slc18a2 (gene 25549) (UniProt Q01827); experiment: NVS_TR_rVMAT2: NovaScreen (NVS) Transporter Assay for Norway rat Vesicular Monoamine Transporter (VMAT2), neurotransmitter transporter (AID 2283376);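 note: actives lower the bound radioligand signal below the DMSO level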
In short: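 Binding endpoint from rat forebrain tissue, cell-free; 1 h incubation; filtered radioligand counted; 25 uM duplicate primary then dose series; DMSO negative control.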

CC1(C)CCC(Cc2ccc(Cl)cc2)C1(O)Cn1cncn1 (centres undefined)
outcome [1]: inactive
outcome [2]: inactive
outcome [3]: inactive
AC50 [4]: 24.3 µM (active)

C=CC#N
outcome [1]: inactive
outcome [5]: inactive
outcome [2]: inactive
outcome [6]: inactive
outcome [3]: inactive

CCOP(=S)(OCC)SCSP(=S)(OCC)OCC
outcome [1]: inactive
AC50 [7]: 25 µM (active)
outcome [8]: inactive
AC50 [6]: 17.5 µM (active)
outcome [3]: inactive
AC50 [9]: 10.9 µM (active)

CC(C)C1CCC(Cc2ccc(Cl)cc2)C1(O)Cn1cncn1 (centres undefined)
AC50 [10]: 5.7 µM (active)
AC50 [1]: 15.5 µM (active)
outcome [5]: inactive
outcome [6]: inactive
outcome [3]: inactive

COP(=O)(OC)O/C(=C\Cl)c1cc(Cl)c(Cl)cc1Cl
AC50 [1]: 25 µM (active)
outcome [5]: inactive
outcome [2]: inactive
outcome [3]: inactive
outcome [4]: inactive

Cc1ccccc1C(=O)Nc1cccc(OC(C)C)c1
AC50 [1]: 7.03 µM (active)
outcome [5]: inactive
outcome [11]: inactive
outcome [6]: inactive
outcome [3]: inactive

COc1cc(OC)nc(NC(=O)NS(=O)(=O)c2ncccc2C(=O)N(C)C)n1
outcome [1]: inactive
outcome [6]: inactive
outcome [3]: inactive

CC12CC1(C)C(=O)N(c1cc(Cl)cc(Cl)c1)C2=O (centres undefined)
outcome [1]: inactive
outcome [12]: inactive
outcome [11]: inactive
outcome [6]: inactive

Cc1ccccc1N
outcome [1]: inactive

C[C@@H]1C[C@@H]([C@H](O)CC2CC(=O)NC(=O)C2)C(=O)[C@@H](C)C1
outcome [1]: inactive
outcome [6]: inactive

CC(C)(C)CC(C)(C)c1ccc(O)cc1
AC50 [10]: 4.67 µM (active) and 15.9 µM (active) and 7.33 µM (active)
outcome [12]: inactive
outcome [13]: inactive
AC50 [7]: 15.1 µM (active)
outcome [14]: inactive
AC50 [8]: 11.7 µM (active)
outcome [11]: inactive
AC50 [6]: 1.04 µM (active) and 593 nM (active) and 1.02 µM (active)
AC50 [4]: 11.2 µM (active)
